Measured values published in PubChem BioAssay (EPA / NIEHS).
Results filed as inconclusive are left out. Calls of active or inactive are those of the source. Rule for the calls: active = hit-call score of the fitted dose curve at least 0.9, where 1 is the maximum; inconclusive = response in the unintended direction; inactive = score below 0.9.

biological target: Androgen Receptor/SRC-1 Co-activator, AR (gene 367) (UniProt P10275); test: OT_AR_ARSRC1_0480: Odyssey Thera (OT) 8-hour HEK293T Protein-Complementation Assay for Androgen Receptor/SRC-1 Co-activator (AID 2283354);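 note: hits raise the complementation signal above DMSO so AC50 marks enhancers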
How it was run: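 Reconstituted split-Venus YFP signal from AR–SRC-1 interaction, read by imaging 8 h post-dose in stable HEK293T lines. The 488 nm nucleus-to-cytoplasm ratio (≥400 cells/image) was fitted upward against DMSO.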

Sequence of Androgen Receptor/SRC-1 Co-activator, AR (gene 367) (P10275 whole entry, looked up): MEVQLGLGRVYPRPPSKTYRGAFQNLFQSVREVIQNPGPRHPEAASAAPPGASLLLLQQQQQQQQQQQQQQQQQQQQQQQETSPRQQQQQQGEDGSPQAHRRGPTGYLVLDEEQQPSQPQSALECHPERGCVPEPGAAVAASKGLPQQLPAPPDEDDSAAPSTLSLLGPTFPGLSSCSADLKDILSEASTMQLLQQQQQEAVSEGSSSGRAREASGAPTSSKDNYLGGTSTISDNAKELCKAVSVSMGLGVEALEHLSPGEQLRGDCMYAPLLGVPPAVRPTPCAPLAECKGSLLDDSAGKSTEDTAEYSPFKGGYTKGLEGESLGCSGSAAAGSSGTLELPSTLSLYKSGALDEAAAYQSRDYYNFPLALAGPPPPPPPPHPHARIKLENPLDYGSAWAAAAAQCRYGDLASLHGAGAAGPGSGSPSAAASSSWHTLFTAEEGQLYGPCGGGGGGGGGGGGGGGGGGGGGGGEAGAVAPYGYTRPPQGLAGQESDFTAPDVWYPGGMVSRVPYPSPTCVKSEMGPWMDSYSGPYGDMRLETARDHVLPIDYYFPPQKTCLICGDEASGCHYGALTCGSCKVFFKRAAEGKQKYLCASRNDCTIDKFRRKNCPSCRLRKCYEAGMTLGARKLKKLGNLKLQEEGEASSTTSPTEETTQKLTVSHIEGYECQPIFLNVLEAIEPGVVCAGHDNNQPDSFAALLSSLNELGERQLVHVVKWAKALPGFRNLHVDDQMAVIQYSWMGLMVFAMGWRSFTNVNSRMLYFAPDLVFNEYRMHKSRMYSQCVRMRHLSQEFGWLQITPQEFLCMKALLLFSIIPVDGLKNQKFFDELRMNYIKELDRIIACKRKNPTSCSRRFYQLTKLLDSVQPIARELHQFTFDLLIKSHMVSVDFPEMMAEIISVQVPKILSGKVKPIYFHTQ

Structure (SMILES)	outcome	AC50
O=S1(=O)OC(c2cc(Br)c(O)c(Br)c2)(c2cc(Br)c(O)c(Br)c2)c2ccccc21	inactive	
O=C(O)COc1cc(Cl)c(Cl)cc1Cl	inactive	
Cc1cc(Cl)ccc1OCCCC(=O)O	inactive	
O=C(N[C@H]1CN2CCC1CC2)c1ccc2c(c1)OCCO2	inactive	
O=C(NC(=O)c1c(F)cccc1F)Nc1cc(Cl)c(OC(F)(F)C(F)C(F)(F)F)cc1Cl (stereo unspecified)	inactive	
O=S1OC[C@@H]2[C@H](CO1)[C@]1(Cl)C(Cl)=C(Cl)[C@@]2(Cl)C1(Cl)Cl (stereo partly specified)	inactive	
CC(=Cc1ccccc1)[N+](=O)[O-]		18 µM (active)
N#CCC#N	inactive	
C=CC(Cl)CCl (stereo unspecified)	inactive	
CC(C)N(C(=O)CCl)c1ccccc1	inactive	
O=C1c2ccccc2C(=O)C1C(=O)C(c1ccccc1)c1ccc(Cl)cc1 (stereo unspecified)		30 µM (active)
O=[N+]([O-])c1ccc(Cl)c([N+](=O)[O-])c1		15 µM (active)
O=C(CCl)Nc1ccccc1		59.5 µM (active)

biological target: rat Mineralocorticoid Receptor (MR), Nr3c2 (gene 25672) (UniProt P22199); test: NVS_NR_rMR: NovaScreen (NVS) Nuclear Receptor Binding Assay for rat Mineralocorticoid Receptor (MR) (AID 2283355)
How it was run: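 Primary HTS ran in duplicate at a single 25 uM concentration, with concentration-series follow-up for actives. Receptor source: adrenalectomized rat brain supernatant, cell-free. Radioligand displacement read by scintillation at 24 h, relative to DMSO baseline.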

Sequence of rat Mineralocorticoid Receptor (MR), Nr3c2 (gene 25672) (P22199 whole entry, looked up): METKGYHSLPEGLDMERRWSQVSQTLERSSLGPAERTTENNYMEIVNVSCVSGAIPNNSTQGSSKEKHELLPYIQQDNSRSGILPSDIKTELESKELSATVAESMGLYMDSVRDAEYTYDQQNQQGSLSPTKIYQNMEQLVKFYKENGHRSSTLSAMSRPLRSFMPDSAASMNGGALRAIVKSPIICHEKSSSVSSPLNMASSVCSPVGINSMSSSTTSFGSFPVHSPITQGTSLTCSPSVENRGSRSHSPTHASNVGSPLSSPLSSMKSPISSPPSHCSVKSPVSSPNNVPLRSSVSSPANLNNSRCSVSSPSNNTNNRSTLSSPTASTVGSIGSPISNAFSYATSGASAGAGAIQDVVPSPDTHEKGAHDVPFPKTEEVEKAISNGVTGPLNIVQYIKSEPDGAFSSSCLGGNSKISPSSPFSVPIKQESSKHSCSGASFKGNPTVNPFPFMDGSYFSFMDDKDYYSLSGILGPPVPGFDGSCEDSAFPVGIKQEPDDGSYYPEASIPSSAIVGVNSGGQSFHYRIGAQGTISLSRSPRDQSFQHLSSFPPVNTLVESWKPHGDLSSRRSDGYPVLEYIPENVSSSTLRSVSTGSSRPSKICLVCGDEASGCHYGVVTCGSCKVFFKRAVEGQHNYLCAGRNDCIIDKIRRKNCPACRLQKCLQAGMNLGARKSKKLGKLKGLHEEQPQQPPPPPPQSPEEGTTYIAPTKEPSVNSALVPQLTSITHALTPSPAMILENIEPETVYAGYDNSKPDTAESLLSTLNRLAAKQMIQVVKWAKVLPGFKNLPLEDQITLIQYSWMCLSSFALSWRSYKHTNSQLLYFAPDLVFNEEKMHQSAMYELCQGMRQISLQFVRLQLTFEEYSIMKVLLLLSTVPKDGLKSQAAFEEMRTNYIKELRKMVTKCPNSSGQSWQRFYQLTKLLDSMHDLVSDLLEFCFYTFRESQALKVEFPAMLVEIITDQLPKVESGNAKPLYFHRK

Structure (SMILES)	outcome
Clc1cccc(Cl)c1	inactive
O=c1oc2ccccc2c(O)c1C(CC(O)c1ccc(-c2ccc(Br)cc2)cc1)c1ccccc1 (stereo unspecified)	inactive
Cc1cc(C(C)(C)c2ccc(O)c(C)c2)ccc1O	inactive
CCOP(=O)(OCC)OC(=CCl)c1ccc(Cl)cc1Cl	inactive
CC(C=O)Cc1ccc2c(c1)OCO2 (stereo unspecified)	inactive

biological target: Retinoic acid receptor alpha (Homo sapiens) (UniProt P10276); test: NVS_NR_hRAR_Antagonist: NovaScreen (NVS) Nuclear Receptor Binding Assay for human Retinoic Acid Alpha Receptor Antagonism (RAR) (AID 2283358)
How it was run: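 RARalpha antagonism was read by TR-FRET as loss of binding signal versus DMSO, 2 h after chemical addition, in a biochemical format. Single-concentration duplicates (25 uM) were run first, and actives were retested in concentration series.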

Sequence of Retinoic acid receptor alpha (Homo sapiens) (P10276 whole entry, looked up): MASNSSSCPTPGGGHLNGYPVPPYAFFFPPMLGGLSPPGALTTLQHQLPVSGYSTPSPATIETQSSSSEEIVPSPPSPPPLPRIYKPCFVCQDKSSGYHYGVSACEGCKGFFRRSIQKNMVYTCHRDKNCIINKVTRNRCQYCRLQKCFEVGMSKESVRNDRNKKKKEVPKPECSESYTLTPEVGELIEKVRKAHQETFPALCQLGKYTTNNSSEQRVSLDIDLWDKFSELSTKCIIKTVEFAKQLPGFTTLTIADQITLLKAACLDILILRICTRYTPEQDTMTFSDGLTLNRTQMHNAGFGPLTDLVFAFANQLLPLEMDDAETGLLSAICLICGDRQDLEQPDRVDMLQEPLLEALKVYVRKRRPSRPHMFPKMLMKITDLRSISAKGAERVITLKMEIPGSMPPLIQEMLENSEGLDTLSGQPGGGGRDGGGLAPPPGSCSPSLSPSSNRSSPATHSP

Structure (SMILES)	outcome	AC50
CCC[CH2][Sn]([Cl])([Cl])[CH2]CCC	inactive	
Clc1cccc(Cl)c1Cl	inactive	
CCCCCCCCCCCCc1cccc(S(=O)(=O)O)c1		22.5 µM (active)

biological target: human Peroxisome Proliferator-activated Receptor alpha (PPARa), PPARA (gene 5465) (UniProt Q07869); test: NVS_NR_hPPARa: NovaScreen (NVS) Nuclear Receptor Binding Assay for human Peroxisome Proliferator-activated Receptor alpha (PPARa) (AID 2283359);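 note: activity means loss of TR-FRET signal versus DMSO baseline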
How it was run: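 Loss of TR-FRET binding signal relative to DMSO was measured 1 h after chemical addition to extracted receptor protein. Chemicals were first tested in duplicate at 25 uM, and actives were followed up in concentration series.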

Sequence of human Peroxisome Proliferator-activated Receptor alpha (PPARa), PPARA (gene 5465) (Q07869 whole entry, looked up): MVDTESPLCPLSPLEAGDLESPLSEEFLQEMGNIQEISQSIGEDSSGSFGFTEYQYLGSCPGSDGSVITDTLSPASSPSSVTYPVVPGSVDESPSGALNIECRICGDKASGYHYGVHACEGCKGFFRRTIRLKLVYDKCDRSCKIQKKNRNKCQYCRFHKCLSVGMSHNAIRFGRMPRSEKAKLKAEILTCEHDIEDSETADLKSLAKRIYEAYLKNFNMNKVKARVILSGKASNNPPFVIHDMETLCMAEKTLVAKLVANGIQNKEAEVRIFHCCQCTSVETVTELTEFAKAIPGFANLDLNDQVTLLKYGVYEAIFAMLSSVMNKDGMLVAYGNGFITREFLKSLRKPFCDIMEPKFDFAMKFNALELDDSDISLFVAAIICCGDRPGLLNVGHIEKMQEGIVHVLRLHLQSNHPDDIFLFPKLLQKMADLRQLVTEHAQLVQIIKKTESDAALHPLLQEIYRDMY

Structure (SMILES)	AC50	outcome
CCC[CH2][Sn]([Cl])([Cl])[CH2]CCC	12 µM (active)	
N#CCC#N		inactive
O=C1c2ccccc2C(=O)C1C(=O)C(c1ccccc1)c1ccc(Cl)cc1 (stereo unspecified)		inactive
O=[N+]([O-])c1ccc(Cl)c([N+](=O)[O-])c1		inactive
CCCCCCCCCCCCc1cccc(S(=O)(=O)O)c1	9.25 µM (active)	
CC(C)(C)c1ccccc1O		inactive
N#Cc1cccnc1		inactive

biological target: PGR (gene 5241) (UniProt P06401); test: NVS_NR_hPR: NovaScreen (NVS) Nuclear Receptor Binding Assay for human Progestron Receptor (PR) (AID 2283360);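 note: active means loss of bound radioligand signal versus DMSO baseline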
How it was run: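 Cell-free radioligand binding using receptor protein extracted from T47D cells, read by scintillation counting 18 hours after dosing. Loss of signal relative to DMSO baseline indicates displacement; primary screen single concentration 25 uM in duplicate, actives followed in concentration series.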

Sequence of PGR (gene 5241) (P06401 whole entry, looked up): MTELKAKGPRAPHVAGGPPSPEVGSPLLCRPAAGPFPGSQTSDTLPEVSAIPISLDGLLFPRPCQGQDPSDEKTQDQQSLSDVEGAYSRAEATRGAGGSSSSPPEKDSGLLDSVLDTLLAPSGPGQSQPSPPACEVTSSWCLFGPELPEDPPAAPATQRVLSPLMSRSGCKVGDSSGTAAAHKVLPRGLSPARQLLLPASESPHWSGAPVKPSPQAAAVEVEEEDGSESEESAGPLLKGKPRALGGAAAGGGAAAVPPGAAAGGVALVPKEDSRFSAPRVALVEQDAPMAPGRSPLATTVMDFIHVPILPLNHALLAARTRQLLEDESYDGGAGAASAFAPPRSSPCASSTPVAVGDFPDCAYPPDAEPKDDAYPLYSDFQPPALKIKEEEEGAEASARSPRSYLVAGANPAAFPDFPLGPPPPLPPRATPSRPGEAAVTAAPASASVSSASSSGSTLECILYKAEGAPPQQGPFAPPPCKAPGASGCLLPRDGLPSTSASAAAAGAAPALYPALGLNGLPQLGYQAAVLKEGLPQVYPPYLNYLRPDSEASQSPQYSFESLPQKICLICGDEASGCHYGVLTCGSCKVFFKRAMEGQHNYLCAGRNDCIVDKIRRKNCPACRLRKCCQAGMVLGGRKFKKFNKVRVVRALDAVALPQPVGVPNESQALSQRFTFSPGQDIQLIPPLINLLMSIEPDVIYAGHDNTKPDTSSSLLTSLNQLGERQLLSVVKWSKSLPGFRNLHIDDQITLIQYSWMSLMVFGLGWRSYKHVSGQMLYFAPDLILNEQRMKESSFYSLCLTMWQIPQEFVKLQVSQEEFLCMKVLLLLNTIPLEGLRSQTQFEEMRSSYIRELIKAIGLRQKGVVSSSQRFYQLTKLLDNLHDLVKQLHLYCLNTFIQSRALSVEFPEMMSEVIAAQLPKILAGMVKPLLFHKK

Structure (SMILES)	outcome	AC50
O=C(N[C@H]1CN2CCC1CC2)c1ccc2c(c1)OCCO2	inactive	
O=c1oc2ccccc2c(O)c1C(CC(O)c1ccc(-c2ccc(Br)cc2)cc1)c1ccccc1 (stereo unspecified)		23.9 µM (active)
Cc1cc(C(C)(C)c2ccc(O)c(C)c2)ccc1O		23.3 µM (active)
CCOP(=O)(OCC)OC(=CCl)c1ccc(Cl)cc1Cl		42.9 µM (active)
Clc1cccc(Cl)c1Cl	inactive	
CCCCCCCCCCCCc1cccc(S(=O)(=O)O)c1		15.9 µM (active)

biological target: Glucocorticoid receptor (Homo sapiens) (UniProt P04150); test: NVS_NR_hGR: NovaScreen (NVS) Nuclear Receptor Binding Assay for human Glucocorticoid Receptor (GR) (AID 2283363);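 for AC50: activity is loss of specific radioligand binding signal relative to DMSO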
How it was run: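 Compounds first tested in duplicate at 25 uM, actives followed up in concentration series. Binding to extracted GR protein measured as competitive radioligand displacement, filter scintillation read 16 h post-dosing, normalised to DMSO.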

Sequence of Glucocorticoid receptor (Homo sapiens) (P04150 whole entry, looked up): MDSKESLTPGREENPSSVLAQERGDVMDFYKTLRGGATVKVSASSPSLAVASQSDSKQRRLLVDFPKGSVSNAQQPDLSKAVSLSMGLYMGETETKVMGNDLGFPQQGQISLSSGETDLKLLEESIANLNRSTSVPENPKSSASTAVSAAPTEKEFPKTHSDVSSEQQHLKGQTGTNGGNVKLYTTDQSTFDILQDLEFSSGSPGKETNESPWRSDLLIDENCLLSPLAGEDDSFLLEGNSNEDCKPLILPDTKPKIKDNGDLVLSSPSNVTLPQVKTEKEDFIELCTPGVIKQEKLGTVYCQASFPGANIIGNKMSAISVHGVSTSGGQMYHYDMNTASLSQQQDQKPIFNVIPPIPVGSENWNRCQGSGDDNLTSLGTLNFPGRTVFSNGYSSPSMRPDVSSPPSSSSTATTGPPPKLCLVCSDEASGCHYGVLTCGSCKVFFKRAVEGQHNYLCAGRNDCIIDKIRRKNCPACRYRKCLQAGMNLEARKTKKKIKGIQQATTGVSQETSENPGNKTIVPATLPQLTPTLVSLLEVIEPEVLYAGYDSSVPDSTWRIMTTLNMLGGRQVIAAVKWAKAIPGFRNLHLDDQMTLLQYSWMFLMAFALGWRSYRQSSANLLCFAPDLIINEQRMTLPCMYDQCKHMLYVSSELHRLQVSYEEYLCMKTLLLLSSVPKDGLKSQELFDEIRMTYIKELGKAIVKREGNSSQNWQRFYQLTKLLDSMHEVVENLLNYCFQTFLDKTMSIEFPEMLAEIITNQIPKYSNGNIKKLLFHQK

Structure (SMILES)	AC50	outcome
O=S1(=O)OC(c2cc(Br)c(O)c(Br)c2)(c2cc(Br)c(O)c(Br)c2)c2ccccc21	0.426 µM (active)	
O=c1oc2ccccc2c(O)c1C(CC(O)c1ccc(-c2ccc(Br)cc2)cc1)c1ccccc1 (stereo unspecified)	7.76 µM (active)	
CCC[CH2][Sn]([Cl])([Cl])[CH2]CCC	3.88 µM (active)	
Cc1cc(C(C)(C)c2ccc(O)c(C)c2)ccc1O	1.82 µM (active)	
O=C1c2ccccc2C(=O)C1C(=O)C(c1ccccc1)c1ccc(Cl)cc1 (stereo unspecified)	3.72 µM (active)	
O=[N+]([O-])c1ccc(Cl)c([N+](=O)[O-])c1	4.52 µM (active)	
CCOP(=O)(OCC)OC(=CCl)c1ccc(Cl)cc1Cl	25 µM (active)	
CC(C=O)Cc1ccc2c(c1)OCO2 (stereo unspecified)		inactive
CCCCCCCCCCCCc1cccc(S(=O)(=O)O)c1	4.55 µM (active)	

biological target: Nuclear receptor subfamily 1 group I member 2 (Homo sapiens) (UniProt O75469); test: NVS_NR_hPXR: NovaScreen (NVS) Nuclear Receptor Binding Assay for human Pregnane X Receptor (PXR) (AID 2283365);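 note: a drop in FRET signal versus DMSO baseline means the compound binds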
How it was run: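 Human PXR binding measured by TR-FRET in a cell-free format, 2 h exposure. Single-concentration duplicates at 25 uM preceded concentration-response retests of actives; endpoint fitted positively relative to DMSO, loss of signal indicating binding.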

Sequence of Nuclear receptor subfamily 1 group I member 2 (Homo sapiens) (O75469 whole entry, looked up): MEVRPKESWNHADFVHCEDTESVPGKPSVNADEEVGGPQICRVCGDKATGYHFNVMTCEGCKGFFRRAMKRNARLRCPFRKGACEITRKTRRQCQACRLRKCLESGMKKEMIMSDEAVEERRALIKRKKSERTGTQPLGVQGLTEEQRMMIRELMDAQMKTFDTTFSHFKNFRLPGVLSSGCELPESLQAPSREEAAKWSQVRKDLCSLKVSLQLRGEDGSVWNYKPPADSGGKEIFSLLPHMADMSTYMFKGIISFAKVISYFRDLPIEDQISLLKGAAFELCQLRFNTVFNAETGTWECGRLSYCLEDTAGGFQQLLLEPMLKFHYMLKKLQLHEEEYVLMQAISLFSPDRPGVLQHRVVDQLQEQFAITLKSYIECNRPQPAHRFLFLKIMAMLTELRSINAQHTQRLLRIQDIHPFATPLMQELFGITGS

Structure (SMILES)	AC50	outcome
O=S1(=O)OC(c2cc(Br)c(O)c(Br)c2)(c2cc(Br)c(O)c(Br)c2)c2ccccc21	5.92 µM (active)	
O=C(NC(=O)c1c(F)cccc1F)Nc1cc(Cl)c(OC(F)(F)C(F)C(F)(F)F)cc1Cl (stereo unspecified)		inactive
CCC[CH2][Sn]([Cl])([Cl])[CH2]CCC	5.56 µM (active)	
N#CCC#N		inactive
C=CC(Cl)CCl (stereo unspecified)	5.06 µM (active)	
Clc1cccc(Cl)c1Cl		inactive
O=C(CCl)Nc1ccccc1		inactive
CCCCCCCCCCCCc1cccc(S(=O)(=O)O)c1	26.6 µM (active)	
